The list is not random: actives were taken first. Their share in the collection is about 2.1%.
PrPC TRFRET = reduces human prion protein on the cell surface. P04156. cell surface PrPC, TR-FRET read-out. inhibition, % at 13.8 µM. actives 0.43% (n = 370,000). AID 720596; in the data active = inhibition above about 24%
PrP UTR inh = inhibition of PrP 5' UTR reporter expression | cell-based PrP 5' UTR mRNA reporter, plate reader | actives 0.35% (n = 340,000) | inhibition, % (no concentration beside the values); in the data active = inhibition above about 52%
Sa ugtP lethal = kills S. aureus RN4220 lacking UgtP | S. aureus RN4220 ugtP deletion, OD600 growth, 16 h | growth inhibition, % (test concentration not listed) | actives 0.54% (n = 330,000); in the data active = growth inhibition above about 68%
RN4220 kill = S. aureus RN4220 growth inhibition; actives 0.33% (n = 330,000); AID 1259311; inhibition, % (concentration not given with the values); OD600, 16 h; in the data active = inhibition above about 85%
PfHsp40 yeast = rescue of PfHsp40-mediated yeast toxicity | growth rescue, % at 12.5 µM | actives 0.68% (n = 340,000) | S. cerevisiae expressing PfHsp40, growth rescue, ATP luminescence | AID 504582; in the data active = growth rescue above about 28%, passing the limit was not always enough;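 note: yeast W303a lacking pdr1 and pdr3 grown in galactose medium; growth measured after three days at 30 °C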
CCHFV vOTU inh = CCHFV vOTU protease inhibition. Pep-AMC fluorescence. inhibition, % at 11.5 µM. actives 0.55% (n = 370,000); in the data active = inhibition above about 30%
PrPC TRFRET cf = confirmation of inhibitors of cell surface human prion protein. shares compounds with PrPC TRFRET. cell surface PrPC level, TR-FRET. inhibition, % at 13.8 µM. actives 65% (n = 1,500). AID 743200; in the data active = inhibition above about 25%
LD9 cytotox = kills or reduces viability of LD9 cells in PrPc counter-screen; inhibition, % at 13.8 µM; LD9 cells cytotoxicity, luminescence viability; AID 743201; shares compounds with PrPC TRFRET; actives 29% (n = 1,500); in the data active = inhibition above about 9.5%
A number is an active result; i = inactive; nt = no result shown.

SMILES	PrPC TRFRET	PrP UTR inh	Sa ugtP lethal	RN4220 kill	PfHsp40 yeast	CCHFV vOTU inh	PrPC TRFRET cf	LD9 cytotox
CCN1CC2C3C(=O)N(C)C(=O)C3[C@](Cc3ccccc3)(C1=O)N2C(=O)c1ccc(Cl)c(Cl)c1 (stereo partly drawn)	nt	nt	i	i	nt	nt	nt	nt
CCOC(=O)COc1cccc2c(=O)n(CC(=O)NCc3ccccc3)ccc12	i	i	i	i	i	i	nt	nt
COc1cc(CNc2ccc(N3CCCC3)cc2)cc(Cl)c1OC	i	i	i	i	i	i	nt	nt
O=C(NCc1ccco1)c1cccc(-c2nnc(-c3ccccc3)o2)c1	26.2	i	i	i	i	i	i	i
O=C(COc1ccc2ccccc2c1Br)Nc1ccncc1	60.0	i	i	i	i	i	68.9	i
O=C(O)C1Nc2c(Cl)cc(Cl)c(Cl)c2C2C=CCC12 (stereo not drawn)	i	i	i	i	i	i	nt	nt
C#CCn1cc(/C=N/Nc2nc3ccccc3[nH]2)c2ccccc21	36.4	i	nt	nt	i	i	i	19.0
Cc1nc(SC2CCOC2=O)c2c(C)c(C)sc2n1 (stereo not drawn)	98.1	i	i	i	i	i	102.6	i
CCOC(=O)[C@]12Cc3cc(C)ccc3C1N(Cc1ccccc1)C(=O)c1ccccc12 (stereo partly drawn)	nt	nt	i	i	nt	nt	nt	nt
CCCOc1ccc(C(=O)NNC(=S)NC(=O)c2ccccc2)cc1	i	i	nt	nt	i	i	nt	nt
Cc1cc(C=NNC(=O)c2ccncc2)c(C)n1-c1ccccc1	nt	nt	i	i	nt	nt	nt	nt
Cc1cc(C)cc(NC(=O)C2CCCN2S(=O)(=O)c2ccc3c(c2)C(C)(C)C(=O)N3C)c1 (stereo not drawn)	36.6	i	i	i	i	i	i	i
CC1=NN(c2ccccc2)C(=O)C1C(=O)c1cc([N+](=O)[O-])cc([N+](=O)[O-])c1 (stereo not drawn)	i	i	i	i	i	i	nt	nt
COc1ccccc1NC(=S)NCc1ccc2c(c1)cc(C)n2C	50.4	i	i	i	i	i	i	i
O=c1nc(N/N=C/c2ccccn2)cn[nH]1	24.9	i	nt	nt	617.2	i	i	9.5
Cc1ccc(S(=O)(=O)c2ncccc2[N+](=O)[O-])cc1	70.7	i	nt	nt	i	i	54.6	97.7
CCc1nc(NC(C(=O)O)C(C)CC)c2oc3ccccc3c2n1 (stereo not drawn)	nt	nt	i	i	nt	nt	nt	nt
COc1cccc2c(=O)c(C(=O)NCCc3ccccc3)c[nH]c12	24.6	i	i	i	i	i	i	i
C#CCOCCOCCOCCNc1nc(N2CCN(C(=O)CCCCCCCCCCNC(=O)C(CCCCN)n3cc(C)nn3)CC2)nc(N2CCN(C(=O)CCCCCCCCCCNC(=O)C(C(C)O)n3cc(C)nn3)CC2)n1 (stereo not drawn)	nt	nt	i	i	nt	nt	nt	nt
CC(=O)c1ccc(NC(=O)c2ccc([N+](=O)[O-])o2)cc1	i	i	i	i	i	i	nt	nt
CCOC(=O)c1ccc(NC2=CC(=O)C(=O)c3ccccc32)cc1	i	i	i	i	i	i	nt	nt
COc1ccc(CN2C(=O)NC(=O)/C(=C/c3ccc([N+](=O)[O-])s3)C2=O)cc1	i	i	nt	nt	i	i	nt	nt
O=C(Nc1ccc(F)cc1)Nc1cc(OCC(F)(F)F)cc(OCC(F)(F)F)c1	44.0	i	99.7	91.7	i	i	43.7	27.0
O=C(c1cc2c(s1)CCCC2)N1CCN(Cc2ccc3c(c2)OCO3)CC1	i	i	i	i	i	i	nt	nt
COc1ccc(OC(F)(F)F)cc1CC1(C)C(=O)Nc2ccc(S(=O)(=O)NC3CCCCC3)cc21 (stereo not drawn)	36	nt	nt	nt	nt	i	29	i
Nn1c(SCc2ccc(Br)cc2)nnc1-c1n[nH]c2c1CCC2	25.3	nt	nt	nt	nt	i	i	i
CCc1nnc(NS(=O)(=O)c2ccc(NC(=O)c3ccc(S(=O)(=O)N(CC)CC)cc3)cc2)s1	i	i	i	i	i	i	nt	nt
CC(C)(C)c1ccc(OCC(=O)NN=Cc2ccsc2)cc1	nt	nt	i	i	nt	nt	nt	nt
O=C(NC1CCCCN(Cc2cccc(C(F)(F)F)c2)C1=O)c1ccc(COc2ccccc2)cc1 (stereo not drawn)	25.5	nt	nt	nt	nt	i	24.9	i
